Experimental data reported in the supplement of paper PMC5662767.
Where a name gives a salt, the structure may show the parent alone.

test system: Drosophila S2 cl14 SmoIP sensor cells; experiment: normalized SmoIP GFP fluorescence (untreated unstimulated = 0%, untreated Hh-stimulated = 100%); higher = more Smo activation sensor fluorescence; settings: stimulation: Hh conditioned medium (+Hh); compound concentration: 2 uM; 24 h
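Also: flow cytometry read-out as median GFP intensity of gated cells, compounds added 30 min before Hh-conditioned or mock medium, mock-treated cells serving as unstimulated baseline.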

Row | SMILES | normalized SmoIP GFP fluorescence [%]
1 | NC(=O)c1ncn([C@@H]2O[C@H](CO)[C@@H](O)[C@H]2O)c1N [Acadesine] | 127
2 | CC(C)(C)NC[C@H](O)COc1nsnc1N1CCOCC1 [timolol-maleate] | 111
3 | Cc1nccn1CC1CCc2c(c3ccccc3n2C)C1=O (centres undefined) [Ondansetron-hydrochloride] | 109
4 | N#Cc1ccc2[nH]c(O)c(-c3ccc(CN4CCOCC4)cn3)c2c1 | 108
5 | C[N+]1(C)[C@@H]2C[C@@H](OC(=O)C(O)(c3cccs3)c3cccs3)C[C@H]1[C@@H]1O[C@@H]12 [Tiotropium-Bromide-hydrate] | 114
6 | Cc1cccc(CC(=O)N2CCc3c2ccc(-c2cn(C)c4ncnc(N)c24)c3F)n1 | 102
7 | O=C(CCCCCN1C(=O)c2cccc3cccc(c23)C1=O)NO [scriptaid] | 163
8 | COC1CCN(C(=O)c2cc(Cc3n[nH]c(=O)c4ccccc34)ccc2F)CC1 | 103
9 | CC(COc1ccccc1)N(CCCl)Cc1ccccc1 (centres undefined) [Phenoxybenzamine-hydrochloride] | 148
10 | O=C(NC1CCOCC1)c1ccc(-c2cc(-c3c[nH]nc3-c3ccccn3)ccn2)cc1 | 168
11 | Cc1c(-c2ccccc2)oc2c(C(=O)OCCN3CCCCC3)cccc2c1=O [flavoxate-hcl] | 106
12 | Nc1cc(C(F)(F)F)c(-c2cc(N3CCOCC3)nc(N3CCOCC3)n2)cn1 | 68
13 | CCCCc1nc(Cl)c(CO)n1Cc1ccc(-c2ccccc2-c2nnn[nH]2)cc1 [losartan-potassium] | 90.8
14 | CC(C)N(C[C@H]1O[C@@H](n2cnc3c(N)ncnc32)[C@H](O)[C@@H]1O)[C@H]1C[C@@H](CCc2nc3cc(C(C)(C)C)ccc3[nH]2)C1 | 124
